Hits are enriched below; roughly 1% of the tested compounds scored in any of these assays.
TNFa cytotox = HUVEC cytotoxicity counter-screen, TNF alpha stimulated; HUVEC TNFalpha-stimulated, Hoechst cell count, imaging; AID 848; cell count reduction, % at 2 µM; 0.17% of 93,000 active;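 active = cell count reduction exceeding the screen mean by over 5 SD, scaled to untreated wells per plate, cut at about 78% in these data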;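 note: cells counted after 24 h of TNF alpha exposure following the 1 h pretreatment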
E-sel TNF inh = blocks E-selectin expression induced by TNF alpha. 0.71% of 120,000 active. HUVEC TNFa-induced E-selectin immunofluorescence, high content. AID 1246. inhibition, % at 2 µM;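 active = inhibition above the batch mean plus 3 SD, and confirmed as a hit on visual image review, cut at about 43% in these data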;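 note: 0% = TNF-stimulated DMSO wells and 100% = unstimulated control wells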
F-actin modifier = modifiers of cytoskeleton assembly | AID 836 | inhibition, % at 2 µM | 0.18% of 91,000 active | HUVEC TNFa F-actin phalloidin imaging, high content;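 active = inhibition above the batch mean plus 3 SD and confirmed as a hit by visual image inspection, cut at about 30% in these data, passing the limit was not always enough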
VCAM1 TNFa inh = reduces TNF alpha induced VCAM1 expression in HUVEC; HUVEC TNFa-induced VCAM-1 immunofluorescence, high-content imaging; inhibition, % at 2 µM; 0.48% of 95,000 active; AID 802;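 active = inhibition above the batch mean plus 3 SD, with images confirmed as a hit by eye, cut at about 37% in these data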;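 note: 0% = TNF-stimulated DMSO wells and 100% = unstimulated control wells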
Active calls of the source: *; / = no result given.

SMILES	TNFa cytotox	E-sel TNF inh	F-actin modifier	VCAM1 TNFa inh
CCC(C)Nc1nc(OC(C(F)(F)F)C(F)(F)F)nc(OC(C(F)(F)F)C(F)(F)F)n1 (stereo unspecified)	-5	43*	7	-2
Cc1ccc(OCC(O)CNS(=O)(=O)c2ccccc2C(=O)N2CCCCC2)cc1 (stereo unspecified)	48	3	44*	22
O=C(Nc1ccc(Cl)cc1)Nc1nnc(CSc2ccc(Cl)cc2)s1	/	64*	/	/
CC(=O)Nc1ccc(S(=O)(=O)Nc2nc(C)cc(-n3nc(C)cc3C)n2)cc1	/	-5	/	/
COc1ccc(-c2cc3ccc(OCc4nn[nH]n4)cc3oc2=O)cc1OC	77	-32	14	51*
COC(=O)N/N=C\c1ccc(-c2cc(Cl)c(Cl)cc2Cl)o1	/	7	/	/
COc1cccc(C(=O)Nc2c(C)n[nH]c2C)c1	1	/	0	8
CCc1cc(C(=O)Nc2ccccc2)cs1	/	63*	/	/
O=C1c2ccccc2C(Nc2ccc(S(=O)(=O)N3CCCCCC3)cc2)N1Cc1ccco1 (stereo unspecified)	-8	66*	-2	4
CSC(=S)N/N=C/c1ccccc1	/	7	/	/
Clc1ccc(CSc2ncccn2)cc1	-4	-6	-3	4
